This is a sample that favours compounds with a hit; in the whole collection about 1.5% have one here.
SSB-PriA inh: inhibitors of Klebsiella pneumoniae PriA binding to SSB C-terminal tail; AlphaScreen SSBct-PriA binding, biotinylated peptide; inhibition, % at 33 µM; hit rate 0.6% among 430,000; in the data active means inhibition mostly above about 37%, no sharp cut-off; inactive means mostly below about 20%;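 further: plate controls were negative control peptide for no effect and reference peptide for full effect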
VHR inh abs: inhibitors of human VHR1 phosphatase (DUSP3) | inhibition, % at 13.3 µM | P51452 | recombinant VHR phosphatase, pNPP absorbance | AID 1654 | hit rate 0.52% among 290,000; in the data active means inhibition above about 50%
Target sequence (P51452 whole entry, looked up): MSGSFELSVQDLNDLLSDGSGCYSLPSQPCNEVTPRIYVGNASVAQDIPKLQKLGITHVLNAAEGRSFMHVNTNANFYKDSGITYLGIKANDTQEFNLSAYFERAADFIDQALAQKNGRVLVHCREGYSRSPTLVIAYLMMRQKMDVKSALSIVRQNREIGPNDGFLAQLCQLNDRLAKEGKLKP
ugtP null kill: compounds lethal to S. aureus RN4220 ugtP deletion mutant; hit rate 0.54% among 330,000; growth inhibition, % (concentration not given with the values); OD600 growth, 16 h; in the data active means growth inhibition above about 68%;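 further: plate controls were untreated wells for no effect and antibiotic for full effect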
Sa RN4220 lethal: kills Staphylococcus aureus RN4220; S. aureus RN4220 growth, OD600, 16 h; inhibition, % (test concentration not listed); hit rate 0.33% among 330,000; in the data active means inhibition above about 85%;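 further: plate controls were untreated cells for no effect and reference antibiotic for full effect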
CCHF vOTU inh: blocks the CCHF virus ovarian tumor domain protease; CCHFV vOTU protease, Pep-AMC fluorescence; inhibition, % at 11.5 µM; hit rate 0.55% among 370,000; AID 651958; in the data active means inhibition above about 30%; further: 0% = vehicle wells with enzyme and 100% = no enzyme wells
The depositor's hits bear a star; / = no result given.

SMILES	SSB-PriA inh	VHR inh abs	ugtP null kill	Sa RN4220 lethal	CCHF vOTU inh
CC(=O)Nc1ccc(C(=O)NCCNS(=O)(=O)CCc2ccccc2)cc1	-16.0	/	/	/	/
Cc1cccc(Nc2nc(-c3sc(C)nc3C)cs2)c1	-14.2	-40.5	89.9*	-7.0	6.5
COC(=O)N1CCc2ccc(NS(=O)(=O)CC34CCC(CC3=O)C4(C)C)cc2C1 (stereo not given)	-14.0	/	/	/	/
CCN(CC)c1ccc2cc3ccc(N)cc3[n+](-c3ccccc3)c2c1	116.8*	/	/	/	/
Cc1ccc2sc(N(CCN(C)C)C(=O)c3ccc4c(c3)OCCO4)nc2c1C	40.0*	/	/	/	/
O=C(O)c1ccnc(Br)c1	-6.0	/	/	/	/
O=C(N/C(=C/c1ccc(Br)cc1)C(=O)N1CCOCC1)c1ccco1	-15.8	0.3	-10.4	-2.5	-1.0
O=C(CSc1nnc(-c2ccccc2)c(-c2ccccc2)n1)Nc1ccc(Br)cn1	12.1	4.3	88.1*	1.2	-4.6
CC(C)C[C@H](NC(=O)c1[nH]cnc1C(=O)N[C@@H](Cc1ccccc1)C(=O)OC(C)(C)C)C(=O)OCc1ccccc1	-25.0	1.1	/	/	28.5
CCOc1ccc2ccccc2c1C(=O)NCCn1ccc2ccccc21	4.0	/	/	/	/
CCN1/C(=C/c2ccc3cc(C)ccc3[n+]2C)Sc2ccc3sccc3c21	12.7	21.7	100.3*	99.4*	6.6
CC1=NN(c2ccccc2)C(=O)/C1=C\c1ccc(Oc2ccc([N+](=O)[O-])cc2[N+](=O)[O-])cc1	21.3	4.1	/	/	91.0*
O=S(=O)(c1ccccc1)N1CCC(c2ccccn2)C1 (stereo not given)	40.0*	/	/	/	/
O=C(CCn1c2c(c3ccccc31)CCCC2)NNC(=O)c1ccc(Cl)c([N+](=O)[O-])c1	-6.0	51.9*	-10.3	-1.5	-4.2
COc1ccc(NC(=S)NC(=O)/C=C/c2cccs2)cc1	-10.0	22.3	83.9*	0.7	-6.3
O=c1c2ccccc2c2ccccc2c(=O)n1-c1cc([N+](=O)[O-])ccc1F	-5.0	/	/	/	/
Oc1ccc(CNc2ccc(F)cc2)c2cccnc12	78.4*	28.0	4.7	6.8	10.0
O=C(Nc1cccc(-c2nc3ccccc3[nH]2)c1)c1ccc(Cl)cc1Cl	-19.0	/	/	/	/
Cn1cnc(S(=O)(=O)N2CCC(S(=O)(=O)Cc3ccco3)CC2)c1	68.0*	/	/	/	/
Cc1ccc(OCCOCCN2CCCC2)c(Br)c1	-17.6	58.7*	12.1	1.1	-7.9
Cc1ccccc1N1CCN(c2nccn3c(=O)n(CC(=O)NCc4ccc(Cl)cc4)nc23)CC1	-1.0	/	/	/	/
COC(=O)c1c(NC(=O)c2cccnc2)sc(C(=O)N(C)C)c1C	-1.8	2.3	5.0	4.0	7.2
CC(C(=O)Nc1nc(-c2ccccn2)cs1)N1NC2=CCCC2=CC1=O (stereo not given)	95.0*	/	/	/	/
Oc1ccccc1-c1csc(-c2ccccc2)n1	-180.0	-7.5	68.2	-10.6	6.0
CCc1ccc(CCC(=O)Nc2ncc(Cc3ccccc3Cl)s2)o1	0.3	59.9*	-9.2	3.8	3.8
SMILES	SSB-PriA inh	VHR inh abs	ugtP null kill	Sa RN4220 lethal	CCHF vOTU inh
CSc1nc(Cl)c(Cc2ccc(OC(C)C)cc2)c(N2CCOCC2)n1	-35.0	34.5	97.5*	-4.8	0.5
Cc1cc(NC(=O)/C=C/c2cccs2)n(C(C)C)n1	2.0	/	/	/	/
CCCc1ccc(S(=O)(=O)N2CCN(Cc3nc(-c4ccco4)cs3)CC2)cc1	-19.0	/	/	/	/
O=c1oc2ccccc2c(O)c1Cc1cc(Cl)c2cccnc2c1O	-6.0	14.4	97.8*	94.2*	0.2
CCCN(CCC)S(=O)(=O)c1cccc(C(=O)Nc2ccc3c(c2)OCO3)c1	-6.9	51.9*	0.2	0.6	12.3
COc1ccccc1CCNC(=O)c1ccc(=O)[nH]n1	-18.0	/	/	/	/
CC1CCc2c(sc3nc(SCC(=O)Nc4nsc(-c5ccc(Cl)cc5)n4)n(-c4ccccc4)c(=O)c23)C1 (stereo not given)	-9.0	/	/	/	/
COc1ccc(C(=O)Cn2cnc3ccccc3c2=O)cc1	-4.9	54.8*	/	/	8.8
COC(=O)CSc1cccc2cccnc12	37.9	/	/	/	/
Nc1nc(-c2cccc(-c3csc(N)n3)n2)cs1	113.5*	/	/	/	/
O=C1c2ccccc2C2=Nc3ccccc3SC(c3cccc(F)c3)C12 (stereo not given)	27.4	-7.9	-2.3	-6.1	4.5
O=C(Nc1c(C(=O)Nc2ccc(OC(F)(F)F)cc2)oc2ccccc12)c1cc(Br)ccc1Cl	-5.0	/	/	/	/
O=C1CC(c2nc(-c3ccc(Br)cc3)no2)CN1c1ccc2c(c1)OCO2 (stereo not given)	-16.0	/	/	/	/
CCn1cc(NC(=O)N2CCN(c3cccc(Cl)c3)CC2)c2ccccc21	31.0*	/	/	/	/
COc1ccc(-c2nc(CS(=O)CC(=O)NCCCN3CCCC3)c(C)o2)cc1OC (stereo not given)	-5.0	7.1	0.2	1.0	-1.5
Cc1ccc(-c2csc(NNC3=NCCCCC3)n2)cc1	62.0*	/	/	/	/
COc1ccc2nc(N3CCN(C(=O)C(c4ccccc4)c4ccccc4)CC3)sc2c1	5.0	/	/	/	/
O/N=C/c1cccc[n+]1CCCCCC[n+]1ccccc1/C=N/O	/	60.0*	/	/	-6.9
COc1ccc(CNC(=O)Cn2nc(C)n3cccc3c2=O)cc1	7.8	2.8	7.7	1.4	-11.0
CN(C)CCCNCCCNC(=O)c1ccncc1	-6.6	1.5	1.0	-0.8	-3.4
Cc1ccccc1NC(=O)C(C)SCc1ccccc1 (stereo not given)	-11.2	52.0*	9.2	5.2	-10.6
Cc1cccn2cc(-c3cccc(N)c3)nc12	52.0*	/	/	/	/
O=C(/C=C/c1ccccc1)N(Cc1cccnc1)c1nc2c(F)cccc2s1	7.0	/	/	/	/
O=C(Cn1cc(-c2nnc(-c3ccccc3)o2)c2ccccc21)NCCc1ccccc1	-8.0	/	/	/	/
O=C(O)c1ccc2c(c1)[C@@H]1C=CC[C@@H]1[C@H](c1ccccn1)N2	14.9	/	-13.0	11.1	54.3*
SMILES	SSB-PriA inh	VHR inh abs	ugtP null kill	Sa RN4220 lethal	CCHF vOTU inh
c1ccc(-c2nc(NC3CCCC3)c3ccccc3n2)nc1	120.0*	/	/	/	/
CS(=O)(=O)N1CCC(CNC(=O)c2ccc(Cl)s2)CC1	-9.0	/	/	/	/
NS(=O)(=O)c1ccc(NC(=O)CN2CC(=O)Oc3ccccc32)cc1	94.0*	/	/	/	/
NNC(=O)c1sc(-c2ccc(Cl)cc2)cc1N	-3.6	51.3*	-6.7	4.0	2.8
O=C([C@@H]1CC=CCC1)N1CCC(Oc2cnccn2)CC1	-1.0	/	/	/	/
Cc1cc(C)c(S(=O)(=O)Nc2cc(SCC(=O)O)c(O)c3ccccc23)cc1C	8.1	-3.8	10.7	15.9	/
Oc1ccc(-c2cc(-c3ccc(O)cc3)nc(-c3ccccc3)n2)cc1	-4.6	20.6	99.9*	97.3*	19.9
O=C(CN1CCN(Cc2nc3ccccc3[nH]2)CC1)NCc1ccccc1Cl	3.0	/	/	/	/
O=c1[nH]c2nc(NCCCn3cccn3)ncc2c(=O)n1-c1ccccc1	-7.0	/	/	/	/
O=C(CCS(=O)(=O)c1ccc(Br)cc1)N1CCN(c2ccc(F)cc2)CC1	8.6	50.4*	3.0	1.4	26.1
COC(=O)c1ccsc1NC(=O)c1ccc(N2CCC(Cc3ccccc3)CC2)nn1	-19.0	/	/	/	/
O=[N+]([O-])c1ccc(O)c(C=NNC(=S)Nc2ccc(Cl)cc2Cl)c1	12.4	/	99.8*	83.0	/

Assay outcomes deposited in PubChem BioAssay by several laboratories.
